# According to PubChem BioAssay (NCI):
# About 83,000 compounds went through this panel and 20% of them were active in at least one assay; those are over-represented in the sample as a whole.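 48-hour exposure, single concentration, 96-well plates; percent growth endpoint where 0 means no net growth. Active: below 10.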 Values without a mark were called inactive. Activity calls are given as the source filed them.
# Key:
# Assay in all cases: NCI-60 one-dose screen, 48 h (100 = growth as untreated, 0 = no growth, -100 = all killed)
# Conditions in all cases: 10 µM unless noted
# NCI-H23 lung = tested on: NCI-H23 lung
# NCI-H226 lung = tested on: NCI-H226 lung
# NCI-H322M lung = tested on: NCI-H322M lung
# HOP-62 NSCLC = tested on: HOP-62 NSCLC
# NCI-H460 lung = tested on: NCI-H460 lung
# HOP-92 NSCLC = tested on: HOP-92 NSCLC
# NCI-H522 lung = tested on: NCI-H522 lung
# A549/ATCC NSCLC = tested on: A549/ATCC NSCLC
# 786-0 renal = tested on: 786-0 renal
# COLO 205 colon = tested on: COLO 205 colon
# DU-145 prostate = tested on: DU-145 prostate
# K-562 leukemia = tested on: K-562 leukemia
# MALME-3M melanoma = tested on: MALME-3M melanoma
# MDA-MB-231 breast = tested on: MDA-MB-231 breast
# RXF 393 renal = tested on: RXF 393 renal
# SF-268 CNS = tested on: SF-268 CNS
# SF-295 CNS = tested on: SF-295 CNS
# SF-539 CNS = tested on: SF-539 CNS
# UACC-257 melanoma = tested on: UACC-257 melanoma
# M14 melanoma = tested on: M14 melanoma
SMILES,growth (NCI-H23 lung),growth (NCI-H226 lung),growth (NCI-H322M lung),growth (HOP-62 NSCLC),growth (NCI-H460 lung),growth (HOP-92 NSCLC),growth (NCI-H522 lung),growth (A549/ATCC NSCLC),growth (786-0 renal),growth (COLO 205 colon),growth (DU-145 prostate),growth (K-562 leukemia),growth (MALME-3M melanoma),growth (MDA-MB-231 breast),growth (RXF 393 renal),growth (SF-268 CNS) [%],growth (SF-295 CNS),growth (SF-539 CNS),growth (UACC-257 melanoma),growth (M14 melanoma)
CCCn1c2cc(OCc3cn(-c4ccc(Cl)cc4)nn3)ccc2c2ccnc(C)c21,78.1%,69.5%,73%,70.1%,71.1%,50.5%,66.4%,70.8%,34.8%,44.1%,95.7%,34.9%,98.7%,64.6%,73%,95.1,81.6%,87.3%,61%,76.4%
C#C[C@@]1(O)[C@@H](CO)O[C@@H](n2cc(F)c3c(N)ncnc32)[C@@H]1O,-30.5% (active),-62.3% (active),-2.54% (active),17.5%,0.623% (active),-15% (active),-1.45% (active),-37.9% (active),-29.5% (active),-43.4% (active),2.84% (active),9.21% (active),-30.2% (active),-14.8% (active),-36.8% (active),15.9,-23% (active),0.929% (active),2.98% (active),-42% (active)
O=c1c2ccccc2oc2ccc(OCCCCCCN3CCCCCC3)cc12,39.2%,74.1%,74.3%,74.1%,35%,74.6%,46%,40.4%,27.1%,-5.01% (active),65.6%,2.32% (active),-47.2% (active),43.7%,36.8%,61.7,38.9%,54.9%,2.49% (active),-32% (active)
Nc1c(C(=O)Nc2ccccn2)sc2nc3c(cc12)C(=O)CCC3,46.1%,74.7%,43.6%,40.6%,6.33% (active),87.3%,12%,18%,35.4%,7.57% (active),5.74% (active),22.2%,58.2%,51.6%,1.88% (active),53.1,16.2%,14.6%,69.8%,18.3%
CC(=O)c1ccc(NC(=O)CSc2nnc(-c3cc(-c4ccc(Cl)cc4)nc4ccccc34)o2)cc1,61%,96.4%,97.8%,80.6%,46%,94.2%,60.9%,76.7%,63.5%,96.6%,90%,63%,70.8%,53.7%,87.2%,82.4,88.3%,74.2%,97.5%,77.6%
COCCOCCOCc1n(Cc2ccc3ccccc3c2)c2ccccc2[n+]1Cc1ccc2ccccc2c1,5.56% (active),17.2%,40.5%,17.2%,10.3%,-32.1% (active),-16.6% (active),33.1%,23.6%,-60.7% (active),32.7%,11%,-18.1% (active),-1.76% (active),21.1%,17.9,13.1%,37.2%,-13.1% (active),6.95% (active)
CCOC(=O)c1c(C)nc2c(c1N)/C(=C/c1ccc[nH]1)C(=O)N2Cc1ccc(C(F)(F)F)cc1,51.8%,38.1%,74.4%,23.6%,16.8%,41.1%,43.3%,48.9%,22.9%,75.6%,79.1%,63.4%,62.1%,18.3%,48.6%,55.5,29.4%,40.4%,77.6%,69.8%
C#C[C@@]1(O)[C@@H](CO)O[C@@H](n2cc(Br)c3c(N)ncnc32)[C@@H]1O,2.83% (active),21.2%,1.46% (active),-5.18% (active),-36% (active),-27.2% (active),-30.7% (active),-51.8% (active),-48.5% (active),-36.8% (active),5% (active),5.03% (active),5.66% (active),2.76% (active),-30.9% (active),13.9,2.42% (active),-60.8% (active),57.5%,0.212% (active)
C=C(C)[C@@H]1CC[C@]2(C(=O)n3ccnc3)CC[C@]3(C)[C@H](CC[C@@H]4[C@@]5(C)CCCNC(C)(C)[C@@H]5CC[C@]43C)[C@@H]12,38.8%,64.5%,66.9%,66.3%,-71.8% (active),51.5%,50.7%,23%,29.9%,-69.8% (active),37%,-38.4% (active),-74.4% (active),20.5%,10.8%,59.4,-54.7% (active),24.6%,5.14% (active),-78.6% (active)
O=Cc1[nH]c(Sc2ccccc2)c2ccccc12,67.2%,66.9%,91.7%,85.6%,90.5%,45.7%,107%,96.1%,81.1%,64.8%,83%,35.5%,58.2%,85.1%,75.1%,75,114%,78.8%,77.7%,81.3%
Nc1ccc(C2=NN(C(=O)c3cc(-c4ccc(Cl)cc4)nc4ccccc34)C(c3ccc(Cl)cc3)C2)cc1 (stereo not given),50%,60.1%,45.2%,28.8%,17.2%,60.3%,15.4%,43.8%,25.6%,22.6%,27.2%,13.2%,63%,63.2%,-4.45% (active),55,18.2%,8.98% (active),57.5%,6.28% (active)
CC(=O)OC[C@]12CC[C@@H](c3cn(Cc4ccc(Cn5cc([C@@H]6CC[C@]7(COC(C)=O)CC[C@]8(C)[C@H](CC[C@@H]9[C@@]%10(C)CC[C@H](OC(C)=O)C(C)(C)[C@@H]%10CC[C@]98C)[C@@H]67)nn5)cc4)nn3)[C@@H]1[C@H]1CC[C@@H]3[C@@]4(C)CC[C@H](OC(C)=O)C(C)(C)[C@@H]4CC[C@@]3(C)[C@]1(C)CC2,98.3%,95.5%,97.6%,94.9%,104%,103%,88.5%,93.5%,95.5%,105%,103%,94.7%,98.8%,96.9%,105%,88.8,98.8%,98.7%,93.3%,103%
N#Cc1c(-c2ccc(F)cc2)nc(N/N=C/c2cccc(O)c2)nc1N1CCOCC1,99.9%,100%,81.4%,92%,98.3%,64.4%,69.5%,82.3%,65.1%,73.4%,65.9%,67.5%,100%,96.8%,53.9%,88.3,98.9%,78.4%,88.8%,85.6%
Cc1cccc(C)c1NC(=O)CN(CC(C)C)CC(O)COc1ccccc1 (stereo not given),86%,94.9%,97.7%,90%,111%,91.4%,82.3%,90.6%,78.6%,100%,111%,96%,103%,93.5%,103%,102,88%,97.6%,110%,87.8%
COc1ccc(-n2nc(C(=O)NCC(=O)O)nc2-c2ccccc2)cc1,107%,105%,98.1%,108%,116%,97.1%,82.5%,97.8%,102%,124%,111%,93.4%,92.4%,108%,120%,99.3,107%,97.2%,97.1%,102%
